# Hits are enriched below; roughly 3.1% of the tested compounds scored in any of these assays.
# HSF-1 act: increases HSF-1 driven luciferase reporter signal; NIH3T3-HGL HSF-1 luciferase reporter, MG132, 8 h; 100% = twice DMSO control signal; activation, % at 9 µM; hit rate 1.7% among 300,000; AID 504408;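 active = mean replicate activation of at least 50% with a set share of replicates each reaching 50%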
# ARNT-TACC3 inh: disrupts binding between human ARNT and TACC3 | Q9Y6A5 | AlphaScreen His-ARNT PAS-B/GST-TACC3 binding, luminescence; TACC3 fragment carries E629A point mutation | inhibition, % at 9.99 µM | hit rate 0.66% among 390,000 | AID 623870;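 active = mean inhibition of replicates at least 50% and at least half of replicates each reaching 50%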
# HSP90 refold inh: HSP90 refolding inhibition in rabbit reticulocyte lysate; luciferase refolding luminescence, 3 h; inhibition, % at 5.6 µM; hit rate 0.91% among 290,000; AID 1789;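 active = inhibition above the screen-wide mean plus 3 SD, computed separately per campaign, cut at about 16% in these data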;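 note: inhibitors lower the luminescence because luciferase stays unfolded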
# HSF1 inh: HSF1 inhibition; NIH3T3-HGL HSE-luciferase, MG132-induced, luminescence 8 h; stronger effect = lower value; activity change, negative = inhibition, % at 7.5 µM (by protocol); hit rate 0.77% among 300,000;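 active = more than half of replicate wells show activity change below -50%, luminescence cut by over half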;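 note: luciferase reports HSF-1 transcriptional activity via heat shock element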
# HIF activator: HIF pathway transcriptional activation; AID 1910; activation, % at 7.5 µM (by protocol); U2OS HRE-luciferase reporter, luminescence; normalized: DMSO 0%, desferrioxamine 100%; hit rate 0.32% among 300,000;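 active = mean activation of at least 10% of the iron chelator positive control signal, with at least half of replicates also reaching 10%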
# Hits are given with their value; i = inactive; nt = no result shown.
SMILES,HSF-1 act,ARNT-TACC3 inh,HSP90 refold inh,HSF1 inh,HIF activator
COc1ccc(C2=NN(C(C#N)c3ccc(OC)cc3)C(c3ccccc3)C2)cc1 (configuration not stated),63.8,i,i,i,i
CSc1ccccc1C(=O)Nc1ccccc1C,i,nt,i,i,i
COc1cccc(NC2SC(=O)N(c3ccccc3)C2=O)c1 (configuration not stated),59,i,i,i,i
COc1ccc(-c2nn(-c3ccccc3)cc2/C=N/Nc2ccc(Cl)c(C(=O)O)c2)cc1OC,i,i,17,i,i
COc1cccc(-c2cc(=O)[nH][nH]2)c1,i,i,i,i,i
Cc1ccc(S(=O)(=O)Nc2ccc3c(c2)C(=O)N([C@@H](C)CO)C[C@@H](C)[C@@H](CN(C)CC2CCCCC2)OCCCC[C@H](C)O3)cc1,nt,i,nt,nt,nt
CN(C)CC(=O)N1CCCCN2[C@H](CO)[C@@H](c3ccc(-c4cccnc4)cc3)[C@@H]2C1,nt,i,nt,nt,nt
CCOC(=O)/C=C(\C)Sc1cc(O)c2ccccc2c1O,nt,77,i,nt,nt
C=CCN1C(=O)[C@@]2(O[C@@H](CCn3cc([C@H](O)c4ccccc4)nn3)[C@H]([Si](C)(C)c3ccc(OC)cc3)[C@H]2C)c2ccccc21,nt,i,nt,nt,nt
O=C(O)CN1C(=O)/C(=C\c2cc(Br)ccc2OCc2ccc(F)cc2)SC1=S,70,i,i,i,i
O=C(C[C@H]1CC[C@@H]2NC[C@H](O)COC[C@H]2O1)Nc1nccs1,nt,i,nt,nt,nt
Cc1nc(-c2cc(-c3ccc(Cl)cc3)no2)cs1,71,i,i,i,i
OCC[C@@H]1C[C@@H](O)[C@H](O)[C@@]2(Cc3ccccc3CO2)O1,i,i,i,-66,i
COc1ccc(N2CCN(c3ccc(NC(=O)NN)cc3)CC2)cc1,i,i,i,-67,i
Clc1ncccc1-c1nc2ccccc2s1,i,i,i,i,i
O=C(c1ccco1)c1coc2c1cc(O)c1ccccc12,67.9,i,i,i,i
CCN1C(=NCCc2cccs2)N[C@@H](c2cccs2)C(C(=O)OC)=C1C,i,i,i,-60,i
C(=C\c1ccco1)/c1nc2ccccc2[nH]1,i,i,i,i,i
O=C(O)c1cc(-c2cccc3ccccc23)nc2ccccc12,i,i,i,-88.2,i
Nc1nc2ccc(C(=O)NCCOC(=O)C3CCCCC3)cc2s1,i,66,i,i,i
COc1ccccc1C/C(N)=N/O,i,i,i,i,204
C[C@@H]1CN([C@H](C)CO)C(=O)c2cc(C#Cc3ccncc3)cnc2O[C@@H]1CN(C)C(=O)CN(C)C,nt,i,nt,nt,nt
O=C(NCC[C@H]1CC[C@H](NS(=O)(=O)c2ccccc2)[C@@H](CO)O1)c1ccc2c(c1)OCO2,nt,i,nt,nt,nt
COc1ccc(NC(=O)Nc2ccc(CC(=O)O)cc2)cc1,i,i,i,i,27
CCOc1ccc2c(c1)ncn2Cc1ccccc1,i,nt,i,i,i
SMILES,HSF-1 act,ARNT-TACC3 inh,HSP90 refold inh,HSF1 inh,HIF activator
C=CCNc1ncnc2c1[nH]c1ccc(C)cc12,62,i,i,i,i
C[C@H]1CN([C@@H](C)CO)S(=O)(=O)c2ccc(-c3ccccc3)cc2O[C@@H]1CN(C)S(C)(=O)=O,nt,i,nt,nt,nt
NNC(=O)c1ccc(COc2cccc3ccccc23)cc1,i,i,i,i,i
CCN(CC)C(=O)c1sc2nc(-c3ccccn3)[nH]c(=O)c2c1C,i,61,nt,i,i
CSc1nc2nccc(/C=C\c3ccccc3)n2n1,56,i,i,i,i
O=C(Nc1cccs1)Nc1c(F)c(F)c(F)c(F)c1F,i,i,i,i,i
COC(=O)c1ccccc1NC(=O)Nc1cccs1,66,i,i,i,i
CCOC(=O)C1CCCN(CC(=O)Nc2c(C(=O)OC)[nH]c3ccccc23)C1 (configuration not stated),60,i,i,i,i
CN(C)CC#Cc1ccc([C@@H]2[C@@H](CO)N3CCCCN(C(=O)C4CCCC4)C[C@@H]23)cc1,nt,i,nt,nt,nt
O/N=C/c1ccc(OCc2ccccc2)c(Cl)c1,58.0,nt,i,i,i
COc1ccc(N(CC(=O)Nc2ccccc2C)S(=O)(=O)c2c(C)[nH]c(=O)[nH]c2=O)cc1,i,i,i,i,i
O=C(Nc1ccccc1F)C(=Cc1sc(N2CCOCC2)nc1-c1ccccc1)C(=O)Nc1ccccc1F,64,i,i,i,i
O=C(Nc1ccc2c(c1)[C@@H]1C[C@H](CC(=O)N3CCOCC3)O[C@@H](CO)[C@@H]1O2)NC1CCCCC1,nt,i,nt,nt,nt
O=C1C=C(O)c2c(O)cc(O)c(O)c2C1=O,i,i,nt,i,i
O=C(/C=C/c1ccccc1)Oc1cccc2cccnc12,i,47,i,i,i
CN(C)S(=O)(=O)N(CC(=O)Nc1ccccc1F)c1ccccc1,i,i,i,i,i
C=CCn1c(=O)c2ccccc2n2c(SCC(=O)Nc3sc(C)c(CC)c3C(=O)OCC)nnc12,54,i,i,i,i
O=C(CS(=O)(=O)c1ccccc1)c1cc2ccccc2oc1=O,57,i,i,i,nt
COc1ccc(NC(=O)Nc2ccc(Br)cn2)cc1,i,i,i,i,40
O=C(Nc1ccccc1-c1nnc(SCc2ccc(Cl)cc2Cl)o1)c1ccccc1,i,i,i,i,i
CCc1cc2c(=O)n(C(C)C(=O)OC3CCCCC3)cnc2s1 (configuration not stated),66,i,i,i,i
COc1ccc(C2=NN(C(=O)c3ccccc3)C(c3cccc([N+](=O)[O-])c3)C2)cc1 (configuration not stated),i,i,i,i,i
COC(=O)[C@H]1[C@H](CO)[C@H]2Cn3c(ccc(-c4cccc(F)c4)c3=O)[C@H]2N1CC1CC1,nt,i,nt,nt,nt
Oc1ccccc1C=NCCN1CCN(CCN=Cc2ccccc2O)C1c1ccccc1O (configuration not stated),nt,71,nt,nt,nt
O=c1c2ccccc2nnn1CSc1ccccc1,86,i,i,i,i
CC1Cc2ccccc2N1C(=O)CSc1ncccc1C(=O)O (configuration not stated),i,i,i,-78,nt
Cc1ccc(C(=O)c2sc3nc4c(cc3c2N)CCC4)cc1,i,i,i,i,i

# Compound activity deposited in PubChem by several laboratories.
